# Measured values published in the supplement of paper PMC13380429.
# Tests used:
# [1] = system: Vero E6 infected with SARS-CoV-2; experiment: morphology score (similarity to uninfected cells); higher = more like uninfected cells; details: 24 h
# [2] = system: Vero E6 infected with SARS-CoV-2; experiment: SARS-CoV-2 infection rate relative to infected DMSO; higher = more infection, active = 60 or less; details: 24 h
smiles,measurement,setting,value
CC(=O)OCC(CCn1cnc2cnc(N)nc21)COC(C)=O [famciclovir] (10 µM),morphology score,[1],0.139
same,SARS-CoV-2 infection rate,[2],102% (inactive)
C[C@]12CC[C@@H]3c4ccc(O)cc4CC[C@H]3[C@@H]1CC[C@@H]2OC(=O)CCC1CCCC1 [estradiol-cypionate] (10 µM),morphology score,[1],-0.002
same,SARS-CoV-2 infection rate,[2],99% (inactive)
NC(=O)CN1CC(c2ccccc2)CC1=O (stereo not given) [phenylpiracetam] (10 µM),morphology score,[1],0.175
same,SARS-CoV-2 infection rate,[2],94% (inactive)
O=C(C1CCCCC1)N1CC(=O)N2CCc3ccccc3C2C1 (stereo not given) [praziquantel] (10 µM),morphology score,[1],0.151
same,SARS-CoV-2 infection rate,[2],106% (inactive)
OCCn1cc(-c2ccc3c(c2)CC/C3=N\O)c(-c2ccncc2)n1 (10 µM),morphology score,[1],0.0962
same,SARS-CoV-2 infection rate,[2],79.5% (inactive)
Cc1ccc(C(=O)Nc2ccc(CN3CCN(C)CC3)c(C(F)(F)F)c2)cc1C#Cc1cnc2cccnn12 [ponatinib] (10 µM),morphology score,[1],0.435
same,SARS-CoV-2 infection rate,[2],97% (inactive)
CCCCNC(=O)[C@@H]1Cc2ccccc2N1C(=O)[C@@H](N)CC [butabindide] (10 µM),morphology score,[1],0.203
same,SARS-CoV-2 infection rate,[2],86.5% (inactive)
O=C(O)c1ccc(-c2c[nH]c3ncc(-c4ccccc4)cc23)cc1C1CCCC1 (10 µM),morphology score,[1],0.309
same,SARS-CoV-2 infection rate,[2],89.5% (inactive)
Cc1ccc2c(-c3ccccc3)nc(=O)n(C(C)C)c2c1 [proquazone] (10 µM),morphology score,[1],0.0698
same,SARS-CoV-2 infection rate,[2],103% (inactive)
CC(C)(N)c1cc(C(=O)N[C@@H]2CCc3ccc(Oc4ccnc5c4CCC(=O)N5)cc3C2)cc(C(F)(F)F)c1 (0.833333 µM),morphology score,[1],0.227
same,SARS-CoV-2 infection rate,[2],99% (inactive)
